# From PubChem BioAssay (NCI)
# This is part of a sample that, as a whole, favours compounds with a hit. Of some 83,000 tested, about 20% had one in any assay.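 Interpretation: 100, growth as untreated; towards 0, rising growth inhibition; 0, no net growth; 0 to -100, cell death. Compounds scoring below 10 were considered active.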 Unmarked numbers belong to inactive results. Active and inactive are the calls of the source.
# Legend:
# Experiment in all cases: NCI-60 one-dose screen, 48 h (100 = growth as untreated, 0 = no growth, -100 = all killed)
# Conditions in all cases: 10 µM unless noted
# NCI-H23 lung = system: NCI-H23 lung
# NCI-H226 lung = system: NCI-H226 lung
# NCI-H322M lung = system: NCI-H322M lung
# HOP-62 NSCLC = system: HOP-62 NSCLC
# NCI-H460 lung = system: NCI-H460 lung
# HOP-92 NSCLC = system: HOP-92 NSCLC
# NCI-H522 lung = system: NCI-H522 lung
# 786-0 renal = system: 786-0 renal
# COLO 205 colon = system: COLO 205 colon
# A549/ATCC NSCLC = system: A549/ATCC NSCLC
SMILES,growth (NCI-H23 lung),growth (NCI-H226 lung),growth (NCI-H322M lung),growth (HOP-62 NSCLC),growth (NCI-H460 lung),growth (HOP-92 NSCLC),growth (NCI-H522 lung),growth (786-0 renal),growth (COLO 205 colon),growth (A549/ATCC NSCLC)
O[C@@H](c1cc(C(F)(F)F)nc2c(C(F)(F)F)cccc12)[C@H]1CCCCN1,81.5%,94.6%,71.5%,56.1%,35.6%,12.3%,40%,46.3%,67.9%,
Cn1cc(-c2nn3cc(-c4ccccc4)nc3s2)c2ccccc21,79.2%,69.5%,71%,61.4%,79.9%,71.9%,38.9%,99.4%,73.7%,
COc1ccc(NC(=O)c2sc3nc(C)c(C(O)c4ccccc4)cc3c2N)cc1 (stereo not drawn),28.7%,57.9%,56.8%,28.2%,10.1%,78.9%,10.2%,40.7%,-5.84% (active),24.9%
COc1ccc(OC)c(-c2cn3nc(-c4c[nH]c5ccc(Br)cc45)sc3n2)c1,25%,89.9%,50.6%,60.9%,-32.4% (active),46.5%,8.67% (active),49.3%,29.8%,
CC(CN)[C@@H]1CC[C@]2(CO)CC[C@]3(C)[C@H](CC[C@@H]4[C@@]5(C)CCC(N)C(C)(C)[C@@H]5CC[C@]43C)[C@@H]12 (stereo partly drawn),-29.1% (active),85.2%,48.8%,-48.1% (active),-80% (active),70.9%,-50.4% (active),-63.1% (active),32.8%,
Nc1c(C(=O)Nc2ccncc2)sc2nc3c(cc12)CCCCC3,61.8%,72.3%,99.9%,81.8%,81.6%,73%,73.9%,79.1%,86.5%,
O=C(CN1CCN(c2cc3c(cc2F)c(=O)c(C(=O)O)cn3C2CC2)CC1)N/N=C/c1ccncc1,102%,100%,96.3%,92.2%,106%,94.1%,96.5%,90.8%,108%,86.8%
Cn1cc(-c2ccc3cc(-c4ccc(CC(=O)Nc5cc(C(C)(C)C)on5)cc4)cnc3c2)cn1,46.1%,43%,16.5%,44.4%,-3.39% (active),50.9%,17.2%,-92.6% (active),35.3%,
CCCCc1oc2ccccc2c1C(=O)c1ccc(O)cc1,-5.52% (active),92.8%,85.1%,79.3%,84.4%,68.2%,66.7%,79.5%,118%,
CC(C)=CC(=O)N[C@@H]1CC2CCC3C(CC[C@@]4(C)C3CC[C@@H]4C(C)N(C)C)[C@@]2(C)C[C@@H]1O (stereo partly drawn),43.8%,89.1%,104%,56.4%,32.1%,40.6%,83%,58.5%,14.8%,
Cn1cccc1/C=C1\C(=O)Nc2ccccc21,66.9%,104%,87.9%,86.8%,89.1%,97.2%,101%,96.6%,121%,
COc1cc(-c2cc(-c3ccc(Nc4ncnc5cc(Cl)ccc45)cc3)nc(N3CCN(C)CC3)n2)cc(OC)c1OC,108%,50.5%,104%,94.4%,100%,77.7%,85.8%,45.2%,90.6%,
Cc1ccc(C)c(-n2c(-c3ccc(Br)cc3)csc2=NC(=O)c2ccccc2F)c1,54.7%,82.5%,92.8%,95.8%,40.3%,67.6%,168%,71.1%,92.9%,
COc1cc(C(=O)c2c(-c3ccccc3)oc3c(OC)cccc23)cc(OC)c1O,34%,-0.617% (active),56.2%,31.8%,3.99% (active),34.9%,13.1%,33.4%,7.65% (active),
CC[C@H](CC[C@@H](C)[C@H]1CC[C@H]2[C@@H]3CC[C@@H]4CC(=O)/C(=C\c5ccncc5)C[C@]4(C)[C@H]3CC[C@]12C)C(C)C,99.4%,103%,98.3%,99.3%,109%,91.5%,95.3%,95.7%,107%,
COc1ccc(C2CC(c3ccc(Nc4nc(Nc5ccc(F)cc5)nc(Nc5ccc(F)cc5)n4)cc3)=NN2C(C)=O)cc1 (stereo not drawn),75.7%,106%,87.5%,96.7%,101%,-13.6% (active),83.1%,82%,111%,
COc1cc(-c2nc3occn3c2-c2ccnc(NCCCNS(=O)(=O)c3ccccc3)n2)ccc1F,45.6%,18.4%,78.3%,73.9%,47.8%,63.4%,26.6%,63.8%,28.8%,
O=C(CCCCCCN1CC(=O)N2[C@@H](C3CCCCC3)c3[nH]c4ccccc4c3C[C@H]2C1=O)NO,72.2%,97.1%,79%,65.9%,61.1%,59.1%,39.9%,88%,62.9%,
Cc1ccc(/C=C(\C#N)C(=O)Nc2ncc(Cc3cc(Cl)ccc3Cl)s2)o1,67.1%,90.1%,47.3%,41.6%,30.6%,77%,48.6%,46.9%,102%,
CCOC(=O)Cn1c(=O)c2c3ccccc3n(C)c2n2nnc(-c3ccccc3)c12,84.8%,76.9%,120%,106%,101%,41.1%,86.1%,98%,116%,
Cc1ccc(O)c(NC(=O)c2ccc(CNc3ccnc(C(F)(F)F)c3)cc2)c1,81.1%,74%,65.3%,56%,18.8%,92.1%,67.6%,48.8%,152%,
COc1ccc(C2=NN(C(=O)c3cc(OC)c(OC)c(OC)c3)C(c3ccc(N(C)C)cc3)C2)cc1 (stereo not drawn),26.4%,20.6%,48.3%,54.5%,3.74% (active),21.6%,-32.4% (active),13.6%,5.9% (active),
CCCCCCCCn1ccc2cc(NC(=O)Cn3cc(CN4CCCCCC4)nn3)ccc21,52.3%,38.6%,26.7%,55.7%,-58.7% (active),24%,52.4%,-71.9% (active),-70.1% (active),
CCOC(=O)c1c(C)c2c(n1C)CSc1cc(S(=O)(=O)c3ccccc3)c(=O)[nH]c1-2,21.7% [100 µM],24.3% [100 µM],28.1% [100 µM],57.5% [100 µM],,8.76% [100 µM] (active),32% [100 µM],31.4% [100 µM],-27.7% [100 µM] (active),32.1% [100 µM]
O=C1/C(=C/c2ccccc2)CN(C(=O)c2cccnc2)C/C1=C\c1ccccc1,-30.5% (active),-43.7% (active),34.1%,0.894% (active),,78.7%,-25.4% (active),-53.8% (active),-29.5% (active),17.2%
CC[C@H](C)[C@H](NC(=O)[C@H](CCCNC(=N)N)NC(=O)[C@H](Cc1c[nH]c2ccccc12)NC(=O)[C@@H](NC(=O)[C@H](CCCCN)NC(=O)[C@H](CCCCN)NC(=O)[C@@H](NC(=O)[C@@H](NC(=O)[C@@H](NC(=O)[C@H](CCCCN)NC(=O)[C@H](Cc1ccccc1)NC(=O)[C@H](CCCCN)NC(=O)[C@H](CCCCN)NC(=O)[C@H](Cc1ccccc1)NC(=O)[C@@H](NC(=O)[C@@H](N)CCCCN)[C@@H](C)CC)[C@@H](C)O)[C@@H](C)CC)[C@@H](C)CC)C(C)C)C(=O)N[C@@H](Cc1ccccc1)C(=O)NCC(=O)N[C@@H](CCCNC(=N)N)C(=O)N[C@@H](Cc1ccccc1)C(N)=O,-37.9% (active),1.83% (active),-50.5% (active),-41.7% (active),,-20.3% (active),14.1%,-31.3% (active),,-40.6% (active)
C=CCCC(=O)N1C=CC(=O)[C@H](O)[C@@H]1/C=C/c1ccccc1,52.8% [100 µM],26.8% [100 µM],59% [100 µM],35.3% [100 µM],,70.6% [100 µM],74.1% [100 µM],14.2% [100 µM],,52% [100 µM]
